In the library only some 9.4% were active in any assay of this set; here they are far more common.
AMA1 RON2 block: inhibitors of Plasmodium falciparum AMA1-RON2 interaction; AlphaScreen AMA1-biotinylated RON2 peptide binding; Potency, µM (titrated, usually from 58.2 µM), for inactives: at the top dose activity change, negative = inhibition, usual class: inhibitors; actives 0.2% (n = 360,000); AID 720542;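 also: 0% = vehicle wells and -100% = peptide control; nearly all actives have a fitted effect of over 45% in size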
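AMA1 (3D7) with his tag at 25 nM final met compounds first, then biotinylated RON2 peptide at 25 nM; detection used donor plus acceptor beads, 10 µg/mL apiece, read by AlphaScreen after 30 min at room temperature.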
Pf growth 48h: P. falciparum growth inhibition at 48 hours (one generation); P. falciparum luciferase growth in erythrocytes, 48 h; actives 5.9% (n = 310,000); Potency, µM (titrated, usually from 28.7 µM), without a hit: at the highest dose activity change, negative = inhibition, hits mostly inhibitors; also: % is scaled to controls: 0 for no effect and ±100 for the full control effect
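A one-generation exposure of luciferase-tagged malaria parasites in RPMI 1640/Albumax erythrocyte culture, 37 C and 5% CO2. Inhibition is inferred from decreased luminescence after adding detection reagent.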
Pf growth 96h: P. falciparum growth inhibition at 96 hour, primary screen for plastid delayed-death inhibitors; P. falciparum luciferase reporter growth, 96 h; Potency, µM (highest dose often 28.7 µM), for the others: top-dose activity change, negative = inhibition, usual class: inhibitors; actives 6.9% (n = 320,000); also: % is scaled to controls: 0 for no effect and ±100 for the full control effect
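Two-generation exposure (96 h) targets delayed-death phenotype. Reporter parasites carrying integrated firefly luciferase, in red cells at 2% hematocrit and 0.05% parasitemia final, kept at 37 C, 5% CO2; luminescence loss indicates inhibition.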
SARS PLpro yeast: blocks SARS-CoV papain-like protease in a yeast assay | S. cerevisiae expressing SARS-CoV PLpro, growth rescue | Potency, µM (series often up to 32.9 µM), for inactives: top-dose activity, positive = growth rescue, most hits filed as activators | actives 0.19% (n = 330,000) | AID 485353; calls by dose curve; also: 0% is about no effect; nearly all actives have a fitted effect of over 55% in size
An asterisk follows results filed as active; ? = inconclusive; / = no result given. Unless noted, calls follow the shape of the dose curve; as a rule, active = well fitted curve in the direction sought with a large enough effect; inconclusive = small, poorly fitted or top-dose-only effect, or another doubt; inactive = no such curve, though single readings can be large; an effect the other way counts as inactive or inconclusive. Potency is read from the fitted curve at half-maximal effect.

SMILES | AMA1 RON2 block | Pf growth 48h | Pf growth 96h | SARS PLpro yeast
O=C(CCCCCCC(=O)Nc1ccccc1)NO | / | 0.21µM* | 0.13µM* | /
COc1ccc(C(=O)CSc2nc3nn(-c4ccccc4)c(=O)c-3c3n2CCCCC3)c(OC)c1 | -6% | / | / | /
O=C(O)c1ccc(NC2=C/C(=N/S(=O)(=O)c3ccccc3)c3ccccc3C2=O)cc1 | ? | ? | -22% | -21%
CC(C)CCNc1ncnc2c1nnn2Cc1ccccc1 | -10% | -3% | 10µM* | -1%
Cc1ccc(O)c(Nc2c3ccccc3nc3ccccc23)c1 | ? | ? | 22% | -11%
COc1ccc2c(c1OC)c(=O)n1c3ccc(OC(C)C(=O)NCCN4CCOCC4)cc3c3ccnc2c31 (stereo not drawn) | 2% | ? | 3.7µM* | -8%
CCCCCCCC(=O)N1CCN(c2cc3c(cc2F)c(=O)c(C(=O)O)cn3CC)CC1 | 10% | ? | ? | 1%
S=c1nc(C2CC2)[nH]c2ccccc12 | 89% | -9% | / | 13%
CCCC(=O)OC(C(=O)Nc1cc(C(F)(F)F)ccc1Cl)c1ccccc1 (stereo not drawn) | 12% | 13µM* | 13µM* | -24%
Cc1ccc(NC(=O)CCC(=O)N/N=C/c2cccs2)cc1C | 12% | 14% | -17% | 9%
Cc1cc(C(=O)N2CCc3c([nH]c4ccccc34)C2c2c(F)cccc2Cl)no1 (stereo not drawn) | -8% | 5.9µM* | -5% | 0%
CCc1ccc(S(=O)(=O)/N=C2\C=C(Nc3cccc(C(=O)O)c3)C(=O)c3ccccc32)cc1 | ? | 1.7µM* | -14% | -2%
CC1CCCCC1NC(=O)C1CC=CCC1C(=O)O (stereo not drawn) | -9% | -10% | -13% | -5%
O=C(NC1CC1)C1CCN(S(=O)(=O)c2ccc(Cl)cc2)CC1 | -10% | 1.7µM* | 7% | 0%
CC1CCCC(NC(=O)C2N(CCCN3CCCC3)C(=O)C3C(C(=O)Nc4ccc(Cl)cc4)C4C=CC32O4)C1C (stereo not drawn) | -7% | ? | 5.9µM* | 0%
O=C(Nc1ccc(O)cc1)c1ccc(NC(=O)C2CCCO2)cc1 (stereo not drawn) | 0% | 20% | ? | 0%
CC(C)(C)NC(=O)CSc1nc2ccc(NC(=O)CSc3nnnn3Cc3ccccc3)cc2s1 | 41% | / | 4.7µM* | 2%
Cc1ccc(Cl)cc1N1CCN(S(=O)(=O)c2ccc3[nH]c(=O)c(=O)[nH]c3c2)CC1 | -17% | ? | 31% | 2%
O=C(NC1CCN(S(=O)(=O)c2ccc(Cl)cc2)CC1)C1CCCCC1 | 10% | -10% | -8% | 6%
CCOc1ccc(N(CC(=O)N/N=C/c2cc(Br)c(C)o2)S(C)(=O)=O)cc1 | 21% | ? | 6% | -2%
COc1cccc(C(=O)N2CCC(C(=O)N3CCN(C)CC3)CC2)c1 | 5% | 32% | 19% | 11%
Cc1ccc(C(=O)NCCCNC(=O)c2ccccc2F)cn1 | -5% | 3% | 2.9µM* | -2%
C=CCn1cnc2c(c1=O)c1nc3ccccc3nc1n2-c1ccccc1 | / | / | 5.9µM* | -4%
Clc1ccccc1N1CCN(c2ncnc3nc[nH]c23)CC1 | 8% | 21% | 24% | -14%
CN(C)CCCNc1c2ccccc2nc2ccccc12 | -8% | 1µM* | -8% | -6%
COc1ccc(CNC(=O)C[C@H]2C[C@H](C(=O)N3CCCCC3)[C@@]3(C)c4[nH]c5ccc(Cl)cc5c4CCN3C2=O)cc1OC | ? | / | / | -5%
O=C(c1c(F)cccc1F)N(C1CCCCC1)C1CCCCC1 | 1% | 10µM* | -15% | 2%
CCCCN(C(C)=O)c1ccc2c(c1)C1CC2CCN1C(=O)OCc1ccccc1 (stereo not drawn) | -2% | / | / | /
COc1ccc(-c2csc3ncnc(N4CCN(c5ccccc5OC)CC4)c23)cc1 | ? | 5.9µM* | ? | -5%
CCCCNC(=O)c1cn(C)c2ccc(S(=O)(=O)N3CCCC3)cc2c1=O | -5% | ? | ? | 6%

Assay outcomes: PubChem BioAssay, National Center for Advancing Translational Sciences (NCATS)
